Rows were chosen to be rich in hits. Some 2.4% of all compounds tested hit in one or more screens of this group.
Hsp90 Hop PPI: changes Hsp90-Hop TPR2A binding signal, up or down. Potency, µM (titrated, usually from 57 µM). AID 595. hit rate 0.44% among 71,000. AlphaScreen TPR2A-His6 binding biotin-Hsp90 C-terminal peptide; active means well fitted curve in either direction with a large enough effect; inconclusive means small, poorly fitted or top-dose-only effect, or another doubt
Pol III holo inh: DNA polymerase III holoenzyme inhibition. reconstituted DNA polymerase III holoenzyme replication, biochemical. Potency, µM (series often up to 57.1 µM). AID 603. hit rate 0.25% among 71,000
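Reconstituted *E. coli* holoenzyme (0.35 nM Pol III, 1 nM beta, 154 nM SSB, 2 nM primase) was preincubated with compound for 15 min at RT. Synthesis on 1.4 nM ssM13Gori ran 35 min, then was stopped with PicoGreen/EDTA and read as dsDNA fluorescence.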
BRCT PPI red: inhibitors of human BRCA1 BRCT-phosphoprotein interaction (red fluorophore); BRCT-phosphopeptide binding, red fluorescence polarization; Potency, µM (doses to about 76.9 µM), hits mostly inhibitors; hit rate 0.03% among 75,000; AID 892
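Rhodamine-labelled pBACH1 10-mer (100 nM) bound to BRCT domain (100 nM) at pH 7.3; compounds incubated 12 min room temperature, polarization read. Free peptide defines full inhibition; unlabelled decapeptide titrated as control.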
BRCT PPI green: BRCA1 BRCT-phosphoprotein interaction inhibition; P38398; BRCA1 BRCT-phosphopeptide binding, green fluorescence polarization; Potency, µM (series often up to 76.9 µM), hits mostly inhibitors; hit rate 0.05% among 75,000
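Compounds were incubated for 12 min at room temperature with a complex of 100 nM fluorescein-tagged pBACH1 decapeptide and 250 nM His-tagged BRCT protein. Buffer was phosphate pH 7.3 with EDTA, DTT and Tween 20. Disruption of binding lowers the polarization signal.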
Tau fil binding: tau filament binding; hit rate 2% among 71,000; P10636; Potency, µM (doses to about 57.1 µM); recombinant tau filaments, thioflavin S fluorescence, 15 h; filaments grown with octadecylsulfate alongside compound;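 further: actives lower thioflavin S fluorescence by blocking filaments or displacing dye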
Target sequence (P10636 whole entry, looked up): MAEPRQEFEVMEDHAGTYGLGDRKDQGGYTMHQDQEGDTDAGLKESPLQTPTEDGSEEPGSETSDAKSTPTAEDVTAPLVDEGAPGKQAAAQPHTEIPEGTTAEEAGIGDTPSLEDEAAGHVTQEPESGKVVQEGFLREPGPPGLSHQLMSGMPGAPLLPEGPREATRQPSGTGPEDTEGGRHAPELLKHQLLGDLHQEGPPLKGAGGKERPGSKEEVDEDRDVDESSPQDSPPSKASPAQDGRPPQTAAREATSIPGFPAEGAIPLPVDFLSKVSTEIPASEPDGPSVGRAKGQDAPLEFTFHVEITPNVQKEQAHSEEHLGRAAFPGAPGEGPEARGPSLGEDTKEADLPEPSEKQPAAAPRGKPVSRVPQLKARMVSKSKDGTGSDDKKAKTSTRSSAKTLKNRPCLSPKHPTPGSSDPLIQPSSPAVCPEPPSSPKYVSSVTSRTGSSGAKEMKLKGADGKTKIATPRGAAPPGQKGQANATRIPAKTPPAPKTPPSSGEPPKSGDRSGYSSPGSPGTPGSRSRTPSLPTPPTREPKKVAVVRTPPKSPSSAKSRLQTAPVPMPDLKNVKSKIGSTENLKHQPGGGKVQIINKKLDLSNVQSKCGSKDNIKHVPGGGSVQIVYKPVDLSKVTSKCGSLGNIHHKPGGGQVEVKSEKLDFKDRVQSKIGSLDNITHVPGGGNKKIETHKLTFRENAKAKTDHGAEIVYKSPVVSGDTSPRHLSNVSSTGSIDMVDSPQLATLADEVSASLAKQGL
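Read-out: ThS fluorescence, 450 nm excitation/510 nm emission; lower signal marks blocked filament formation or displaced dye. Tau at 1 uM with 30 uM ODS, 10 uM ThS, 5 mM DTT, 100 mM NaCl, 10 mM HEPES pH 7.4; 15 h, 37 C.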
TsaE inh: inhibitors of E. coli YjeE (TsaE); hit rate 0.05% among 71,000; AID 605; purified YjeE enzyme, qHTS inhibition assay; Potency, µM; P0AF67
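Fluorescence polarization of a BODIPY Texas Red–ADP probe (2 uM) bound to purified YjeE (10 uM) was read after 15 min room-temperature incubation with compounds. Loss of polarization marks inhibitors; ADP serves as titrated control.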
Each line names hits and unclear results; the compound was inactive in the other large screens; ! = not active in a repeat. Unless noted, the call rests on the fitted dose curve; in most records, active means well fitted curve in the direction sought with a large enough effect; inconclusive means small, poorly fitted or top-dose-only effect, or another doubt; inactive means no such curve, though single readings can be large; an effect the other way counts as inactive or inconclusive.

CC1=C(C(=O)Nc2cc(-c3cccc(F)c3)[nH]n2)C2(CCCCC2)OC1=O	Tau fil binding 13µM
O=C(c1ccccc1)c1ccc(N2CCCC2)cc1	Hsp90 Hop PPI inconclusive
Cc1onc(-c2c(Cl)cccc2Cl)c1C(=O)Nc1ccc2c(c1)OCO2	Tau fil binding 3.2µM
O=C1c2ccccc2-c2n[nH]c3cccc1c23	none
Cc1ccc(NS(=O)(=O)c2cc(C(=O)O)ccc2Cl)cc1C	none (no result: Hsp90 Hop PPI, Pol III holo inh, Tau fil binding, TsaE inh)
Cc1cccc(NS(=O)(=O)c2cc(C(=O)O)ccc2Cl)c1	none (no result: Hsp90 Hop PPI, Pol III holo inh, Tau fil binding, TsaE inh)
O=C1c2ccccc2C(Nc2ccc3c(c2)OCCO3)N1Cc1ccccc1 (configuration not stated)	Hsp90 Hop PPI inconclusive, Tau fil binding 20µM
C/C=C/OC(=O)NC(c1cccc(C)c1)[C@@]1(C(=O)OCC)CCCC1=O (some centres not stated)	none (no result: Hsp90 Hop PPI, Pol III holo inh, Tau fil binding, TsaE inh)
CC(C)c1ccc2c(c1)CC[C@@H]1[C@@](C)(CN)CCC[C@@]21C	Tau fil binding 32µM (no result: BRCT PPI red, BRCT PPI green)
COc1ccccc1CNc1ccc(N2CCCCC2)cc1	Hsp90 Hop PPI inconclusive, Tau fil binding 10µM
CC(C)c1cc(C(=O)Nc2ccc3c(c2)OCO3)no1	Tau fil binding 13µM
COc1ccccc1N1CCN(CCCCN2C(=O)CCC2=O)CC1	Tau fil binding inconclusive
O=c1c2ccccc2sc2c(CO)ccc(NCCN3CCCCC3)c12	Tau fil binding 3.2µM
COCCN(CCOC)C(=O)c1ccc(Cc2nc3ccccc3[nH]2)cc1	none (no result: Hsp90 Hop PPI, Pol III holo inh, Tau fil binding, TsaE inh)
O=C(O)/C=C\c1c2ccc(=O)c(O)c-2oc2c(O)c(O)ccc12	Hsp90 Hop PPI inconclusive, Pol III holo inh 0.1µM, BRCT PPI red inconclusive, BRCT PPI green 6.3µM, Tau fil binding 5µM, TsaE inh inconclusive
Fc1cccc(Cl)c1/C=N\N=C1c2ccccc2-c2ccccc21	Hsp90 Hop PPI inconclusive, Tau fil binding 4µM
Cc1ccc2c(c1)-c1cc(C)nn1C(c1sccc1C)N2 (configuration not stated)	Hsp90 Hop PPI 25µM
CCOC(=O)CCS(=O)(=O)c1nc(-c2ccccc2)cc(C(F)(F)F)n1	Tau fil binding inconclusive
COCCCn1c2nc3ccccc3nc2c2c(=O)n(Cc3ccc(Cl)cc3)cnc21	none
Cn1c(C(=O)Nc2ccc3c(c2)OCO3)cc2sccc21	Tau fil binding 13µM
O=C(NCCN1CCOCC1)c1cc(-c2ccc(O)cc2)on1	none
C[N+]1(CCC[N+]2(C)C[C@H]3[C@H](C2)[C@H]2C=C[C@@H]3CC2)CCOCC1 (some centres not stated)	none
CCSc1nc(-c2ccc(OC)cc2)ccc1C#N	Hsp90 Hop PPI 25µM
CCCCCNCCCCC	none
O=C1C2=C(Nc3cc([N+](=O)[O-])ccc3N2)O[C@@H]1c1c[nH]c2ccc(COc3ccccc3)cc12	none
COC(=O)c1ccc2c(=O)[nH]c(CN3c4ccccc4CC3C)nc2c1 (configuration not stated)	Tau fil binding inconclusive
O=C1c2ccc(O)c(O)c2C(=O)c2c(O)ccc(O)c21	BRCT PPI red 32µM (no result: Hsp90 Hop PPI, Pol III holo inh, Tau fil binding, TsaE inh)
Cc1c2cc[n+](CCN3CCCCC3)cc2c(C)c2c1[nH]c1ccc(O)cc12	Pol III holo inh 2.5µM, Tau fil binding 4µM
CS(=O)(=O)N1CCC2(CC1)CN(C(=O)Nc1cccc(F)c1)C2	Hsp90 Hop PPI inconclusive, Tau fil binding 13µM, TsaE inh inconclusive
Cc1ccc(Nc2nc(C)c(CCC(C)C)c(=O)[nH]2)cc1	none
Cc1ccc(-c2csc3nnc(SCC(=O)N4CCN(Cc5ccccc5)CC4)n23)cc1	Tau fil binding 20µM
CCN1C(=C2C(=O)c3ccccc3C2=O)C=Cc2ccccc21	Tau fil binding 13µM
Cn1c(=O)c2c(nc(/C=C\c3cccc(Cl)c3)n2C)n(C)c1=O	none
COc1ccc(Cl)c(N2CCN(CCCNC(=O)Nc3ccc(C)cc3)CC2)c1	Tau fil binding 16µM
CCN(CC)c1ccc(C(=S)N2CCN(c3ccccc3)CC2)cc1	Pol III holo inh inconclusive, Tau fil binding 5µM
CCCCC[C@@H](O)[C@@H]1C(=O)O[C@@H](C)[C@@H](O)\C=C/C=C\C=C/C=C\C=C(\C)[C@H](O)C[C@H](O)C[C@H](O)C[C@H](O)C[C@H](O)C[C@H](O)C[C@@H]1O	none (no result: BRCT PPI red, BRCT PPI green)
COc1ccc2nc(SCC(=O)N(C)C3CCCCC3)c(C#N)cc2c1	none
COc1ccc(-n2nc3cc(C)c(N)c(Br)c3n2)cc1	Tau fil binding 20µM
O=C(O)c1cc(N=Nc2ccc([N+](=O)[O-])cc2)ccc1O	Tau fil binding 32µM!
CC1=CC(=O)C2=C(C)CC[C@@H]3[C@H](OC(=O)[C@H]3C)[C@H]12	Tau fil binding inconclusive (no result: BRCT PPI red, BRCT PPI green)
O[Si@](CCCN1CCCCC1)(c1ccc(F)cc1)C1CCCCC1	none
CCc1cc2c(nc1CC)CCN(CC/C(C)=N/O[C@@H](C)CN1CCCc3nc(C)c(C)cc31)C2	none (no result: Hsp90 Hop PPI, Pol III holo inh, Tau fil binding, TsaE inh)

Screens as filed in PubChem BioAssay.
